Data published in the supplement of paper PMC11732987, “Enantioselective OTUD7B fragment discovery through chemoproteomics screening and high-throughput optimisation” (Communications Chemistry, 2025).

Columns and labels:
Experiment in all cases: log2 ratio of Biotin-Ahx-Ub-VS probe labelling (fragment/DMSO); higher = less target engagement (more negative = stronger competition), active = hit call of the paper (q ≤ 0.05, log2 ratio ≤ -1)
Conditions in all cases: compound concentration: 200 uM; treatment time: 3 h
OTUD6B = target: T1, OTUD6B (UniProt Q8N6M0)
T1 sequence (whole entry): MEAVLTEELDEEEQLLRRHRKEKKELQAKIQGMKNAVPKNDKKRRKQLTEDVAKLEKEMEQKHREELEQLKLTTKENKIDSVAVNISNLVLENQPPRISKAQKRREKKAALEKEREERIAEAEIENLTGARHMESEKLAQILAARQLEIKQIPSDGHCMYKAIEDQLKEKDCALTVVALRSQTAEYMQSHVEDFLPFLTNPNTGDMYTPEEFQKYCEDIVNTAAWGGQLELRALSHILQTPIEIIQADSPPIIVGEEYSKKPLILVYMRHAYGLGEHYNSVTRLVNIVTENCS
How it was run: (§1)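 Average log2 ratios of fragment over vehicle were obtained by unpaired t-test from global-median-normalised Spectronaut label-free quantities. Proteins with ≥2 unique peptides were included. HEK293T lysate (495 µg per sample) was treated in triplicate with fragment at 200 µM or vehicle for 3 h, then with Biotin-Ahx-Ub-VS at 0.5 µM final for 1 h, and labelled DUBs were NeutrAvidin-enriched and run by diaPASEF LC-MS/MS.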

OTUD7B = target: T2, OTUD7B (UniProt Q6GQQ9)
T2 sequence (whole entry): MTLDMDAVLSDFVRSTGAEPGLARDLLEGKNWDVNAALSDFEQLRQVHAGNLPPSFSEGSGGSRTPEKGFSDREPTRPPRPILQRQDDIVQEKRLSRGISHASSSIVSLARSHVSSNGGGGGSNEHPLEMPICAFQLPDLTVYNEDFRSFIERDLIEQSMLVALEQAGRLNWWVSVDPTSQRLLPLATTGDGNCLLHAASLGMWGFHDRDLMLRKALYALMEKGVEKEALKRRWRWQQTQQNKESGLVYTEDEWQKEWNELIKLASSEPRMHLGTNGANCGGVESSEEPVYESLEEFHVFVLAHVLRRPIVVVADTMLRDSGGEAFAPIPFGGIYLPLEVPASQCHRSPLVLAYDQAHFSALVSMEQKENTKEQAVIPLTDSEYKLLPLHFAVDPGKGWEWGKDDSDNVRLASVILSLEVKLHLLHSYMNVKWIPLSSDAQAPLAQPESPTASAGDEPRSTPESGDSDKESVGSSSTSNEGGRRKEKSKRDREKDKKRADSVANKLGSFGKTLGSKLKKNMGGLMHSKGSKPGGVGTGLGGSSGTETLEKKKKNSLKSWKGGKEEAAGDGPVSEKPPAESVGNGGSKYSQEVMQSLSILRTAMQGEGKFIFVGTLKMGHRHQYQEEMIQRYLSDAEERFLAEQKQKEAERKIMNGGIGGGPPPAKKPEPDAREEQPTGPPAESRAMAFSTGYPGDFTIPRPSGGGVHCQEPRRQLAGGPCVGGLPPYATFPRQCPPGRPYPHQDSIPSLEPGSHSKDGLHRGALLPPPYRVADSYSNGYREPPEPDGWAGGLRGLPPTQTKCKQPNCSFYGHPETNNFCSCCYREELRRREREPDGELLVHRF
How it was run: as §1

PRPF8 = PRPF8 (UniProt Q6P2Q9)
How it was run: as §1

PSMD7 = target: T3, PSMD7 (UniProt P51665)
T3 sequence (whole entry): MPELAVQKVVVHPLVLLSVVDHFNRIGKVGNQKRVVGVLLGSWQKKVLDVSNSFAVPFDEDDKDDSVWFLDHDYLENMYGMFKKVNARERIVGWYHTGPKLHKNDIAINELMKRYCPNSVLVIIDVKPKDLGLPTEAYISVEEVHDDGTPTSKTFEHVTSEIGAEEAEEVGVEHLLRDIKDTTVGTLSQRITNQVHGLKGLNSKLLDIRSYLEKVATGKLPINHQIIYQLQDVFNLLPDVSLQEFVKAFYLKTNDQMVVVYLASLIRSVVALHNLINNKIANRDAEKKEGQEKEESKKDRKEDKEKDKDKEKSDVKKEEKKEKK
How it was run: as §1

UCHL1 = UCHL1 (UniProt P09936)
How it was run: as §1

UCHL3 = target: T4, UCHL3 (UniProt P15374)
T4 sequence (whole entry): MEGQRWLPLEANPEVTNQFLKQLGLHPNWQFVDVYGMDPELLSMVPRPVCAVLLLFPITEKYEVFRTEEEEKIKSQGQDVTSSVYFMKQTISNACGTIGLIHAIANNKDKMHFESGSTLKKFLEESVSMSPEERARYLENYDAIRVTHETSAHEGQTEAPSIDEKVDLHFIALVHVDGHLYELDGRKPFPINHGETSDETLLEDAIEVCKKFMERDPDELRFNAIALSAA
How it was run: as §1

UCHL5 = target: T5, UCHL5 (UniProt Q9Y5K5)
T5 sequence (whole entry): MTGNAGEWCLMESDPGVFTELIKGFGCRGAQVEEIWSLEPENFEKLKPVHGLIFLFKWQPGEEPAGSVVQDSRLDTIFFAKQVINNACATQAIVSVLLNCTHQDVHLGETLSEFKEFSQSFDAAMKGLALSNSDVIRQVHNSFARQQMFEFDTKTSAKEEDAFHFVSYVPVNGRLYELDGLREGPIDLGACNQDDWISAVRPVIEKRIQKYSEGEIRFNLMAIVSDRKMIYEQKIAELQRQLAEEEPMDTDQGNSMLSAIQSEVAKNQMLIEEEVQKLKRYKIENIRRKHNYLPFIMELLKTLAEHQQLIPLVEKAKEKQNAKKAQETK
How it was run: as §1

USP10 = USP10 (UniProt Q14694)
How it was run: as §1

USP15 = target: T6, USP15 (UniProt Q9Y4E8)
T6 sequence (whole entry): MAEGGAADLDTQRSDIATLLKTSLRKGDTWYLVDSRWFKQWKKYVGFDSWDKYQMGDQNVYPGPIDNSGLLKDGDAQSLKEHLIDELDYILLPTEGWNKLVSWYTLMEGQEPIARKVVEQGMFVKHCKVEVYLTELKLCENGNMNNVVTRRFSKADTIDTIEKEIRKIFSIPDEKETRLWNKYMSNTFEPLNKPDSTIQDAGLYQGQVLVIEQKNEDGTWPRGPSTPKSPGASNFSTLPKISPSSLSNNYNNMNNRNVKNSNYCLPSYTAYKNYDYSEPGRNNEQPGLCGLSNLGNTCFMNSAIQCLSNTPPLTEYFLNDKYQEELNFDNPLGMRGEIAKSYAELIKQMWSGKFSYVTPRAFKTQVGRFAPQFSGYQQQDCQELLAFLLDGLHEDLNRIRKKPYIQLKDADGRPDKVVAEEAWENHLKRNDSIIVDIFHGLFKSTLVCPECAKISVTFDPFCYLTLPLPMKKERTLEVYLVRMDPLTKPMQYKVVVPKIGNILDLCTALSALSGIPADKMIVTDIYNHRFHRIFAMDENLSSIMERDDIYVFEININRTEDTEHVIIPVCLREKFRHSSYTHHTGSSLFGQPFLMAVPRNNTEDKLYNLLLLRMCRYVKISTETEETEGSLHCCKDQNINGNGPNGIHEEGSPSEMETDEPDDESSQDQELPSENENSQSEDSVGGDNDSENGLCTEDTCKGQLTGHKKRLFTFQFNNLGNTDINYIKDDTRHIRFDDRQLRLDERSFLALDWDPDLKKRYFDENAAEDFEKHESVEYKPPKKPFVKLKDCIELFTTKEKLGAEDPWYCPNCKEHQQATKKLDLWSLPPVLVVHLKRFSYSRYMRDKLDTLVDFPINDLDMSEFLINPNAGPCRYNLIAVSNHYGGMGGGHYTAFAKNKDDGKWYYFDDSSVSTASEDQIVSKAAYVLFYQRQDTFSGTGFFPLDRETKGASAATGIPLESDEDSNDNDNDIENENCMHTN
How it was run: as §1

USP16 = USP16 (UniProt Q9Y5T5)
How it was run: as §1

Measured: log2 ratio of Biotin-Ahx-Ub-VS probe labelling

USP16, sequence (Q9Y5T5 whole entry, looked up): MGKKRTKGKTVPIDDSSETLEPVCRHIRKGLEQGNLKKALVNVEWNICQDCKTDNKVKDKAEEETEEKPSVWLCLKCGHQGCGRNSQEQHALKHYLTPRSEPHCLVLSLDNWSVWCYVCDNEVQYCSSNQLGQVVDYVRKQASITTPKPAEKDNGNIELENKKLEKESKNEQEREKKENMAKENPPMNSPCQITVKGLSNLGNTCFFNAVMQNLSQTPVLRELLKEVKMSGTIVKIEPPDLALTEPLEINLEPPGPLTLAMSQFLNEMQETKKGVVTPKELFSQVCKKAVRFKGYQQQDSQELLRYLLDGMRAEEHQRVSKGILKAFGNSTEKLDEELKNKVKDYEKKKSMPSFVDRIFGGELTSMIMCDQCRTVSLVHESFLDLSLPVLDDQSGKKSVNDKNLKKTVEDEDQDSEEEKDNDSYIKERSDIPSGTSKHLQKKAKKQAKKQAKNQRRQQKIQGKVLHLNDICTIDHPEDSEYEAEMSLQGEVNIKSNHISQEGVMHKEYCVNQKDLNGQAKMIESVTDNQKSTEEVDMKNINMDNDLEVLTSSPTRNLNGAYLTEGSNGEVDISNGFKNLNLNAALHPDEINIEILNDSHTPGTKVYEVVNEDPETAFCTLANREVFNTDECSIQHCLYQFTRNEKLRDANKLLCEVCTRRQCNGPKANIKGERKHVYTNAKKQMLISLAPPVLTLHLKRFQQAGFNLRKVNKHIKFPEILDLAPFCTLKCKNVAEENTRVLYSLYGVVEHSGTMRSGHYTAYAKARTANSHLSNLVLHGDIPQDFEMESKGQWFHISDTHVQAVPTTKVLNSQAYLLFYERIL
UCHL1, sequence (P09936 whole entry, looked up): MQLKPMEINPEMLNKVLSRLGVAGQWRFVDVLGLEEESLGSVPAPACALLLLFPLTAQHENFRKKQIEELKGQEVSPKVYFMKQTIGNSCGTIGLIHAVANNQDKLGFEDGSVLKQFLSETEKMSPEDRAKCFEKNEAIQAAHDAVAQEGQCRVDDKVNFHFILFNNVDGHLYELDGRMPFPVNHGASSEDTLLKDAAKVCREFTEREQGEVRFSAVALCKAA
USP10, sequence (Q14694 whole entry): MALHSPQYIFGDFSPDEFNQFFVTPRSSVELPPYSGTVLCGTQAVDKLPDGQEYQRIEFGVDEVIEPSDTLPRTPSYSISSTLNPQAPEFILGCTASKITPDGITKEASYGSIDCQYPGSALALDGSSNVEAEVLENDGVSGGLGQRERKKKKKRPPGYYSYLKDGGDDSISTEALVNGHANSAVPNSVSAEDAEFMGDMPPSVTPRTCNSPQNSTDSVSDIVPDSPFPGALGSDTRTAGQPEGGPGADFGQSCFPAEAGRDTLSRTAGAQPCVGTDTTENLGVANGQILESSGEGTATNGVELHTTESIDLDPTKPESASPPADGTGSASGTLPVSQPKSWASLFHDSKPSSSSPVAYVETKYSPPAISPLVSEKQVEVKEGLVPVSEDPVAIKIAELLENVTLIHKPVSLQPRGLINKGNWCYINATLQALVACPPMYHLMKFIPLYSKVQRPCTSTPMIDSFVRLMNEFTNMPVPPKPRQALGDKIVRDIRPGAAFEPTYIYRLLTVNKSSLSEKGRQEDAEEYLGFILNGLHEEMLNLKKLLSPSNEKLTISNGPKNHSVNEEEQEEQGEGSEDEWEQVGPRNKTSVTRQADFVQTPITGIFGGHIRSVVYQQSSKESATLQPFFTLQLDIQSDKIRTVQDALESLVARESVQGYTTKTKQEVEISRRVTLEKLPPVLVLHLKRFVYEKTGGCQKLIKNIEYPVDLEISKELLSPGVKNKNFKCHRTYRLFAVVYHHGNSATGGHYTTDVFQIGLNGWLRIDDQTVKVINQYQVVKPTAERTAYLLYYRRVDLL

Cc1nc(-c2cccc(NC(=O)CCl)c2)cs1
inactive: OTUD6B -0.247 | OTUD7B -0.69 | PRPF8 0.052 | PSMD7 -0.167 | UCHL1 -0.133 | UCHL3 -0.844 | UCHL5 -0.43 | USP10 -0.202 | USP15 -0.235 | USP16 -0.418
